Measurements: PubChem BioAssay AID1159580 (chemical genetic matrix, 2015)
Out of some 5,500 compounds screened, about 2,000 (36%) were called active. About 18% were inconclusive and are not listed. Cut-off read from the data, not from the text of the source: active = normalized growth mostly below about 0.91 (no sharp cut-off); inconclusive = no clear call, values can overlap the other calls; inactive = mostly above about 0.92. The list shows a part of the results.

Assay: chemical genetic growth profiling, strain panel (AID 1159580);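 note: tested at 20 µM; growth read once vehicle control cultures reached saturation at 30 °C; 1 = growth at the plate median or of vehicle wells; lower values mean less growth of the strain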
Conditions: growth OD

Measured: normalized growth

COC(=O)c1cccc(NC(=O)CC2C(=O)NCCN2C(=O)c2cccs2)c1 (centres undefined)
inactive: S. cerevisiae deletion strains, locus YAL013W, strain DEP1, active compounds read low 1.02 | S. cerevisiae deletion strains, locus YBR229C, strain ROT2, active compounds read low 1.02 | S. cerevisiae deletion strains, locus YDL101C, strain DUN1, active compounds read low 1 | S. cerevisiae deletion strains, locus YDL134C, strain PPH21, active compounds read low 1.04 | S. cerevisiae deletion strains, locus YDR150W, strain NUM1, active compounds read low 0.982 | S. cerevisiae deletion strains, locus YEL061C, strain CIN8, active compounds read low 1.01 | S. cerevisiae deletion strains, locus YGR078C, strain PAC10, active compounds read low 1.01 | S. cerevisiae deletion strains, locus YHR030C, strain SLT2, active compounds read low 1.07 | S. cerevisiae deletion strains, locus YHR087W, strain rtc3, active compounds read low 0.987 | S. cerevisiae deletion strains, locus YJL187C, strain SWE1, active compounds read low 0.989 | S. cerevisiae deletion strains, locus YJR043C, strain POL32, active compounds read low 1.02 | S. cerevisiae deletion strains, locus YJR075W, strain HOC1, active compounds read low 1.01 | S. cerevisiae deletion strains, locus YLR039C, strain RIC1, active compounds read low 1.02 | S. cerevisiae deletion strains, locus YLR058C, strain SHM2 (second series), active compounds read low 0.996 | S. cerevisiae deletion strains, locus YLR085C, strain ARP6, active compounds read low 0.997 | S. cerevisiae deletion strains, locus YLR262C, strain YPT6, active compounds read low 1.08 | S. cerevisiae deletion strains, locus YML094W, strain GIM5, active compounds read low 0.993 | S. cerevisiae deletion strains, locus YMR219W, strain ESC1, active compounds read low 1.01 | S. cerevisiae deletion strains, locus YMR263W, strain SAP30, active compounds read low 0.958 | S. cerevisiae deletion strains, locus YMR307W, strain GAS1, active compounds read low 1.01 | S. cerevisiae deletion strains, locus YNL128W, strain TEP1, active compounds read low 1.01 | S. cerevisiae deletion strains, locus YNL153C, strain GIM3, active compounds read low 1.01 | S. cerevisiae deletion strains, locus YNL298W, strain CLA4 (second series), active compounds read low 1.04 | S. cerevisiae deletion strains, locus YNL322C, strain KRE1, active compounds read low 1 | S. cerevisiae deletion strains, locus YNR030W, strain Alg12, active compounds read low 1.03 | S. cerevisiae deletion strains, locus YPL055C, strain LGE1, active compounds read low 0.941 | S. cerevisiae deletion strains, locus YPL241C, strain CIN2, active compounds read low 1.01 | S. cerevisiae deletion strains, locus YPR135W, strain CTF4, active compounds read low 1.1 | S. cerevisiae strains, strain wild type, active compounds read low 1.02
